Measured values: PubChem BioAssay (NCATS)
Records with an inconclusive call do not appear. Calls of active or inactive are those of the source. Unless noted, calls follow the shape of the dose curve; as a rule, active = well fitted curve in the direction sought with a large enough effect; inconclusive = small, poorly fitted or top-dose-only effect, or another doubt; inactive = no such curve, though single readings can be large; an effect the other way counts as inactive or inconclusive.

Columns and labels:
[1] = Cell Viability - BJ (AID 421; calls by dose curve;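 also: potency is read from the fitted curve at half-maximal effect; cells exposed to compound for 40 hours at 37 °C before readout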); conditions: BJ fibroblast viability, qHTS
How it was run: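 Cytotoxicity as drop in intracellular ATP (CellTiter-Glo, 20 min RT) after 40 hr compound exposure of BJ fibroblasts at 37 °C. Titrations scaled between DMSO and 100 uM tamoxifen, Hill-fitted for AC50.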

[2] = Cell Viability - Jurkat (AID 426;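 active = dose-dependent loss of cell ATP signal giving a full or clear fitted curve, ranked by lower potency value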; also: potency is read from the fitted curve at half-maximal effect); conditions: qHTS
How it was run: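 Luminescent ATP read-out (CellTiter-Glo, 20 min at room temperature) after 40 hr compound exposure at 37 °C of Jurkat E6-1 cells, 5000/well. Decreased ATP taken as cytotoxicity; AC50 from standard Hill equation.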

[3] = Cell Viability - Hek293 (AID 427;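 active = compounds whose dose-response curve shows a full or clear partial loss of cell viability, called from curve shape rather than a numeric limit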;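 also: potency is read from the fitted curve at half-maximal effect; cells exposed to compound for 40 hours at 37 °C before reading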); conditions: qHTS
How it was run: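 Luminescent ATP content (CellTiter-Glo, 20 min at room temperature) was measured after a 40 hr, 37 °C compound exposure of HEK293 cells. AC50 values came from Hill-equation fits of qHTS concentration-response data normalized to DMSO and 100 uM tamoxifen.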

[4] = Cell Viability - HepG2 (AID 433; calls by dose curve;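 also: potency is read from the fitted curve at half-maximal effect; potency for ATP loss meaning cytotoxicity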); conditions: qHTS
How it was run: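 In this qHTS format, a 40 h, 37 °C compound incubation of HepG2 cells in complete medium precedes a 20 min CellTiter-Glo step at room temperature. Tamoxifen and doxorubicin serve as positive controls; Hill-equation fits yield AC50.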

[5] = Cell Viability - MRC5 (AID 434; calls by dose curve;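 also: potency is read from the fitted curve at half-maximal effect; potency reflects cytotoxicity seen as loss of intracellular ATP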); conditions: MRC5 lung fibroblast viability, qHTS
How it was run: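 ATP luminescence read-out (CellTiter-Glo, 20 min RT) after 40 hr, 37 °C compound exposure of 1500 MRC5 cells/well. Data normalized to DMSO (basal) and 100 uM tamoxifen (100% inhibition); AC50 from standard Hill equation.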

[6] = Cell Viability - SK-N-SH (AID 435; calls by dose curve; also: potency is read from the fitted curve at half-maximal effect); conditions: SK-N-SH neuroblastoma cell viability qHTS
How it was run: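 Human neuroblastoma line, 40 h exposure at 37 °C, ATP quantified via luciferase luminescence; DMSO and 100 uM tamoxifen define 0 and 100% inhibition for AC50 fitting.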

[7] = Cell Viability - N2a (AID 540); conditions: N2a mouse neuroblastoma cell viability; activity change, negative = cytotoxicity: at 92.2 µM (top of the series);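 also: plate controls were DMSO alone for no effect and tamoxifen control for full effect; nearly all actives have a fitted effect of over 45% in size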
How it was run: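 N2a mouse neuroblastoma, 1500 cells/well, 5 hr settle; compound 40 hr, 37 °C; CellTiter-Glo 20 min RT; luminescence; Hill-fit AC50.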

[8] = Cell Viability - NIH 3T3 (AID 541); conditions: NIH 3T3 cell viability, qHTS; activity change, negative = cytotoxicity: at 92.2 µM (top of the series);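 also: plate controls were DMSO alone for no effect and tamoxifen positive control for full effect; nearly all actives have a fitted effect of over 25% in size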
How it was run: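 qHTS format; 40 hr compound exposure, 37 °C; CellTiter-Glo luminescence (cellular ATP) read-out after 20 min at RT. Decrease in ATP = cytotoxicity; AC50 from standard Hill fit.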

[9] = Cell Viability - HUV-EC-C (AID 542); conditions: HUV-EC-C endothelial cell viability, qHTS; series mostly up to 92.2 µM; also: % is scaled to controls: 0 for no effect and ±100 for the full control effect; nearly all actives have a fitted effect of over 35% in size
How it was run: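 Luminescent ATP read-out (CellTiter-Glo, 20 min room temperature) after 40 hr compound treatment of HUV-EC-C cells at 37 °C. Concentration-response data fitted with the standard Hill equation to give AC50; tamoxifen and doxorubicin served as positive controls.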

[10] = Cell Viability - H-4-II-E (AID 543); conditions: H-4-II-E rat hepatoma viability; series mostly up to 92.2 µM; also: % is scaled to controls: 0 for no effect and ±100 for the full control effect; nearly all actives have a fitted effect of over 35% in size
How it was run: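 qHTS, rat hepatoma H-4-II-E, 1500 cells/well; 40 hr compound exposure, 37 °C; CellTiter-Glo ATP luminescence after 20 min RT; AC50 by standard Hill fit.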

[11] = Cell Viability - SH-SY5Y (AID 544); conditions: SH-SY5Y neuroblastoma cell viability; viability change, negative = cytotoxic: at 92.2 µM (top of the series); also: nearly all actives have a fitted effect of over 55% in size
How it was run: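 SH-SY5Y, 1500 cells/well, 5 hr pre-incubation 37 °C; cpd 40 hr 37 °C; CellTiter-Glo 20 min RT; luminescence (ATP) read. qHTS concentration-response, Hill fit → AC50. Tamoxifen, doxorubicin as positive controls.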

[12] = Cell Viability - Renal Proximal Tubule (AID 545); conditions: renal proximal tubule cells viability, primary cells of rat origin; series mostly up to 91.7 µM; also: nearly all actives have a fitted effect of over 40% in size
How it was run: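 In this qHTS format, normal rat kidney-derived proximal tubule cells in complete culture medium receive compound titrations, then sit 40 hours at 37 °C before luciferase-based ATP quantitation; potency is reported as AC50 from concentration-response curves.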

[13] = Cell Viability - Mesenchymal (AID 546); conditions: mesenchymal cells viability, qHTS; series mostly up to 91.7 µM;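 also: cells exposed to compound for 40 hours before reading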
How it was run: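 Human renal mesenchymal cells (glomerulus-derived), 1000 cells/well, 5 hr 37 °C pre-incubation; compound 40 hr, 37 °C; CellTiter-Glo, 20 min RT; luminescence; AC50 via Hill equation.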

[14] = Cellular Toxicity (caspase-3) HepG2 (AID 654); conditions: HepG2 caspase-3 activation, luminescence; series mostly up to 92.2 µM;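 also: cells exposed to compound for 16 hours before reading; 0% = DMSO alone and 100% = caspase signal from 100 µM tamoxifen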
How it was run: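 Luminescent Caspase-Glo 3/7 readout after 16 hr compound exposure of human hepatocellular carcinoma HepG2 cells at 37 °C; qHTS concentration-response, normalized DMSO = 0%, 100 uM tamoxifen = 100%; AC50 by standard Hill equation.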

[15] = Cellular Toxicity (caspase-3) Jurkat (AID 655); conditions: Jurkat caspase-3 activation, luminescence; caspase-3 activation: at 92.2 µM (top of the series), DMSO = 0%, tamoxifen = 100%;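 also: cells exposed to compound for 16 h at 37 °C before reading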
How it was run: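 qHTS in human Jurkat T-cell leukemia line: 16 hr compound treatment at 37 °C, caspase-3/7 activity measured by Caspase-Glo luminescence. AC50 derived from Hill equation.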

[16] = Cellular Toxicity (caspase-3) HUV-EC-C (AID 656); conditions: HUV-EC-C cells, caspase-3 activation (apoptosis), vehicle = 0, 100 µM tamoxifen = 100%; series mostly up to 92.2 µM;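 also: cells exposed to compound for 16 h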
How it was run: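 Concentration-dependent caspase 3/7 induction was assessed in HUV-EC-C cells exposed for 16 hours. Data scaled between DMSO and tamoxifen (100 uM) controls.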

[17] = Cellular Toxicity (caspase-3) SHSY5Y (AID 657); conditions: SH-SY5Y caspase-3 activation, DMSO zero, 10 µM staurosporine = 100%; series mostly up to 91.7 µM;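 also: cells exposed to compound for 16 hours at 37 °C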
How it was run: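 Readout: caspase-cleaved peptide-aminoluciferin substrate driving luciferase light in SH-SY5Y neuroblastoma cells after 16 h treatment. Response normalized to DMSO and 10 uM staurosporine controls.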

[18] = Cellular Toxicity (caspase-3) BJ (AID 658); conditions: BJ fibroblasts, luminescence, normalized: DMSO 0%, staurosporine 100%; series mostly up to 91.7 µM
How it was run: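 qHTS, BJ fibroblasts, 1000 cells/well; 5 hr preincubation, 16 hr compound, 37 °C; Caspase-Glo 3/7 reagent, 1 hr RT; luminescence. DMSO = 0%, 10 uM staurosporine = 100%. Hill-equation AC50.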

[19] = Cellular Toxicity (caspase-3) MRC-5 (AID 659); conditions: MRC-5 cells, luminescence, normalized: DMSO 0%, 10 µM staurosporine 100%; series mostly up to 91.7 µM;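 also: cells exposed to compound for 16 h at 37 °C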
How it was run: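 MRC-5 fibroblasts, 1500/well; 16 h cpd, 37 °C; Caspase-Glo 3/7, 1 h RT; lumi read. Norm: DMSO = 0%, 10 uM staurosporine = 100%. Hill-fit AC50 from qHTS conc-response.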

[20] = biological target: Mitogen-activated protein kinase 10 (Mus musculus) (UniProt Q61831); assay: JNK3 AlphaScreen Assay (AID 530; active = well fitted curve in either direction with a large enough effect, not every such curve was filed as active;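 also: kinase came from lysate of stimulated human HepG2 cells; signal reports phosphorylation of biotinylated GST-cJun 1-79 at Ser73 with 10 µM ATP; % is scaled to controls: 0 for no effect and ±100 for the full control effect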); conditions: JNK3 lysate, c-Jun phosphorylation; series mostly up to 57.1 µM
How it was run: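 HepG2 lysate (IL-1b/TNFa pre-activated) + biotin-GST-cJun 1-79 + anti-pSer73 cJun; cpd titration, 15 min RT; ATP 10 uM start; Tris pH 7.6, MgCl2, DTT, vanadate; beads in EDTA buffer; AlphaScreen.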

NC(=O)CCCCC(N)=O
inactive: Potency [1] > 92 µM | Potency [2] > 92 µM | Potency [3] > 92 µM | Potency [4] > 92 µM | Potency [5] > 92 µM | Potency [6] > 92 µM | activity change, negative = cytotoxicity [7] -5.03% | Potency [8] | Potency [9] | Potency [10] | Potency [11] | Potency [12] | Potency [13] | Potency [14] | caspase-3 activation [15] 2.15% | outcome [16] | outcome [17] | outcome [18] | outcome [19]

CC(C)(C)OCC1CO1 (centres undefined)
inactive: Potency [1] > 92 µM | Potency [2] > 92 µM | Potency [3] > 92 µM | Potency [4] > 92 µM | Potency [5] > 92 µM | outcome [20] | activity change, negative = cytotoxicity [7] 3.76% | Potency [8] | Potency [9] | Potency [10] | Potency [11] | Potency [12] | Potency [13] | Potency [14] | caspase-3 activation [15] 0.113% | outcome [16] | outcome [17] | outcome [18] | outcome [19]

CCCCN(CCO)CCCC
inactive: Potency [1] > 92 µM | Potency [2] > 92 µM | Potency [3] > 92 µM | Potency [4] > 92 µM | Potency [5] > 92 µM | outcome [20] | activity change, negative = cytotoxicity [7] -15.2% | Potency [8] | Potency [9] | Potency [10] | Potency [11] | Potency [12] | Potency [13] | Potency [14] | caspase-3 activation [15] -0.474% | outcome [16] | outcome [17] | outcome [18] | outcome [19]

CC(=O)Nc1ccc(C)cc1
inactive: Potency [1] > 92 µM | Potency [2] > 92 µM | Potency [3] > 92 µM | Potency [4] > 92 µM | Potency [5] > 92 µM | Potency [6] > 92 µM | activity change, negative = cytotoxicity [7] -10.4% | Potency [9] | Potency [10] | Potency [11] | Potency [12] | Potency [13] | Potency [14] | caspase-3 activation [15] 1.97% | outcome [16] | outcome [17] | outcome [18]

COc1ccc(N)c(OC)c1
inactive: Potency [1] > 92 µM | Potency [2] > 92 µM | Potency [3] > 92 µM | Potency [4] > 92 µM | Potency [5] > 92 µM | outcome [20] | activity change, negative = cytotoxicity [7] -1.93% | Potency [8] | Potency [9] | Potency [10] | Potency [11] | Potency [12] | Potency [13] | Potency [14] | caspase-3 activation [15] 0.6% | outcome [16] | outcome [17] | outcome [18] | outcome [19]

Cc1cc(C)cc(O)c1
inactive: Potency [1] > 92 µM | Potency [2] > 92 µM | Potency [3] > 92 µM | Potency [4] > 92 µM | Potency [5] > 92 µM | outcome [20] | activity change, negative = cytotoxicity [7] -1.73% | Potency [8] | Potency [9] | Potency [10] | Potency [11] | Potency [12] | Potency [13] | Potency [14] | caspase-3 activation [15] 0.986% | outcome [16] | outcome [17] | outcome [18] | outcome [19]

CCCCC(CC)CO (centres undefined)
inactive: Potency [1] > 92 µM | Potency [2] > 92 µM | Potency [3] > 92 µM | Potency [4] > 92 µM | Potency [5] > 92 µM | Potency [6] > 92 µM | activity change, negative = cytotoxicity [7] -1.19% | Potency [8] | Potency [9] | Potency [10] | Potency [11] | Potency [12] | Potency [13] | Potency [14] | caspase-3 activation [15] 0.69% | outcome [16] | outcome [17] | outcome [18] | outcome [19]

CCCCOCCOCCOCCCC
inactive: Potency [1] > 92 µM | Potency [2] > 92 µM | Potency [3] > 92 µM | Potency [4] > 92 µM | Potency [5] > 92 µM | Potency [6] > 92 µM | activity change, negative = cytotoxicity [7] 3.3% | Potency [8] | Potency [9] | Potency [10] | Potency [11] | Potency [12] | Potency [13] | Potency [14] | outcome [16] | outcome [17] | outcome [18] | outcome [19]

Nc1ccc(Cl)cc1[N+](=O)[O-]
inactive: Potency [1] > 92 µM | Potency [2] > 92 µM | Potency [3] > 92 µM | Potency [4] > 92 µM | Potency [6] > 92 µM | outcome [20] | activity change, negative = cytotoxicity [7] -24.6% | Potency [8] | Potency [9] | Potency [10] | Potency [11] | Potency [12] | Potency [13] | Potency [14] | caspase-3 activation [15] -0.00309% | outcome [16] | outcome [17] | outcome [18] | outcome [19]

O=C1OC(=O)c2c(Cl)c(Cl)c(Cl)c(Cl)c21
inactive: Potency [1] > 92 µM | Potency [2] > 92 µM | Potency [3] > 92 µM | Potency [4] > 92 µM | Potency [6] > 92 µM | outcome [20] | activity change, negative = cytotoxicity [7] 4.39% | Potency [8] | Potency [9] | Potency [10] | Potency [11] | Potency [12] | Potency [13] | Potency [14] | caspase-3 activation [15] 0.457% | outcome [16] | outcome [17] | outcome [18] | outcome [19]

COc1ccc(N)c(C)c1
inactive: Potency [1] > 92 µM | Potency [2] > 92 µM | Potency [3] > 92 µM | Potency [4] > 92 µM | Potency [6] > 92 µM | outcome [20] | activity change, negative = cytotoxicity [7] 11.2% | Potency [8] | Potency [9] | Potency [10] | Potency [11] | Potency [12] | Potency [13] | Potency [14] | caspase-3 activation [15] 0.894% | outcome [16] | outcome [17] | outcome [18] | outcome [19]

O=C(O)c1ccc(Cl)cc1Cl
inactive: Potency [1] > 92 µM | Potency [2] > 92 µM | Potency [3] > 92 µM | Potency [4] > 92 µM | Potency [6] > 92 µM | outcome [20] | activity change, negative = cytotoxicity [7] 7.33% | Potency [8] | Potency [9] | Potency [10] | Potency [11] | Potency [12] | Potency [13] | Potency [14] | outcome [16] | outcome [17] | outcome [18] | outcome [19]
